The list is not random: actives were taken first. Their share in the collection is about 7.2%.
VLA-4 inh – inhibition in a human VLA-4 binding assay; VLA-4 expressing cells, ligand binding flow cytometry; P13612; AID 2557; inhibition, % (about 7 µM as worked out from the volumes in the protocol); 0.2% of 330,000 active; in the data active means inhibition above about 50%
SUMO Mot1 rescue – blocks SUMOylation pathway, rescuing yeast Mot1-301 growth | AID 2716 | 1% of 320,000 active | growth rescue, % at 18.8 µM | S. cerevisiae Mot1-301 growth rescue, ATP luminescence, 38.5C; percent above DMSO median, 100 means doubled;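 active means every valid replicate shows activation above 250% relative to neutral control wells; inactive means the rest, any valid replicate at or below 250%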;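 further: OY570 slx delta 5 strain wells were the positive control but not used for scaling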
Bfl-1 A1 inh – inhibitors of the anti-apoptotic protein A1, read as caspase activation | MEF A1-2A-BIM cells, Caspase-Glo 3/7 luminescence, 3 h; percent of clofoctol response, vehicle zero | caspase activation, % (no concentration beside the values) | 0.066% of 330,000 active;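 active means over half of replicate activation scores above 10%, or exactly half above 10 with the replicate mean above 10; inconclusive means replicate mean below 10 yet half the replicates above 10; inactive means over half of replicates below 10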
ALR H2O2 inh – human ALR oxidase inhibition via reduced H2O2; inhibition, % (test concentration not listed); 3.8% of 290,000 active; purified ALR, DTT oxidation, H2O2 HRP-luminol luminescence;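 active means mean replicate inhibition above about 79%, with every replicate also reaching it, limit read from the data; inconclusive means only one of the two criteria met; inactive means mean below limit and not every replicate reaching it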
Target sequence (P55789 whole entry, looked up): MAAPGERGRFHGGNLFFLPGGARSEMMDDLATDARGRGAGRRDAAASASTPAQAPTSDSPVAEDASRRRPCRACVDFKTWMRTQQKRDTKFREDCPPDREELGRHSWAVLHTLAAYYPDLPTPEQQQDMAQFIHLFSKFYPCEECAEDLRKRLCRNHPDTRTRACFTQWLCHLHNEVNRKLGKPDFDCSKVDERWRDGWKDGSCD
Efflux pump mplx – inhibitors of Candida antifungal efflux pumps expressed in yeast; AID 485275; S. cerevisiae Candida pump triplex, Nile Red efflux; 0.44% of 330,000 active; inhibition, % at 10 µM;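 active means plate passing quality check with inhibition over a set limit, or well fluorescence over plate mean plus 4 SD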;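 further: Nile Red retained in pooled yeast measured as flow cytometry median fluorescence; 0% = buffer negative control and 100% = Enniatin B positive control; higher means more Nile Red kept so more efflux inhibition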
AHR activator – activates the human aryl hydrocarbon receptor; P35869; AHR-responsive luciferase reporter cells, luminescence; activation, % at 5 µM; 2.5% of 320,000 active; AID 2796; in the data active means activation above about 47%;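 further: 0% = vehicle wells and 100% = reference agonist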
The depositor's hits bear a star.

What do the screens show for `COc1ccc(S(=O)(=O)Cc2ccc(C(=O)N3CCN(Cc4ccccc4)CC3)o2)cc1`?
VLA-4 inh: 8.4; SUMO Mot1 rescue: -10.4; Bfl-1 A1 inh: 0.2; ALR H2O2 inh: inconclusive; Efflux pump mplx: -0.2; AHR activator: -3.0

How did Cc1cc(-c2n[nH]c(=S)n2/N=C/c2ccccc2[N+](=O)[O-])n[nH]1 do in these assays?
VLA-4 inh: -1.9; SUMO Mot1 rescue: 0.9; Bfl-1 A1 inh: 0.2; ALR H2O2 inh: 94.9*; Efflux pump mplx: -0.1; AHR activator: 47.6*

What do the screens show for `CC(C)[C@H](NC(=O)C1CCCC1)c1nc2ccccc2[nH]1`?
VLA-4 inh: 11.4; SUMO Mot1 rescue: -13.4; Bfl-1 A1 inh: 0.3; Efflux pump mplx: 0.1; AHR activator: 1.0

What do the screens show for `Nc1ccc(C(=O)N/N=C/c2ccc(N3CCOCC3)s2)cc1`?
VLA-4 inh: -21.3; SUMO Mot1 rescue: 42.2; Bfl-1 A1 inh: -0.7; Efflux pump mplx: -0.1; AHR activator: 1.7

What do the screens show for `COc1ccc(N/N=C(/C(C)=O)N2CCCc3ccccc32)cc1`?
VLA-4 inh: 6.4; SUMO Mot1 rescue: -6.6; Bfl-1 A1 inh: -0.3; ALR H2O2 inh: 95.9*; Efflux pump mplx: 0.0; AHR activator: 7.9

What do the screens show for `COCCCn1c(=O)c2ccccc2n(Cc2cccc(C)c2)c1=O`?
VLA-4 inh: 4.8; SUMO Mot1 rescue: -0.9; Bfl-1 A1 inh: 0.8; ALR H2O2 inh: -3.7; Efflux pump mplx: 0.0; AHR activator: -1.6

How did CN(C)CCCOC(=O)N1c2ccccc2C=Cc2ccccc21 do in these assays?
VLA-4 inh: 0.1; SUMO Mot1 rescue: 342.8; Bfl-1 A1 inh: 0.6; ALR H2O2 inh: -4.9; Efflux pump mplx: -0.1; AHR activator: 8.3

How did C/C(=N\Nc1nccnc1Cl)c1ccc(O)cc1 do in these assays?
VLA-4 inh: 17.1; SUMO Mot1 rescue: -2.7; Bfl-1 A1 inh: -4.3; ALR H2O2 inh: 93.1*; Efflux pump mplx: -0.1; AHR activator: 28.0

What do the screens show for `Nc1ccc(-c2cc(N)n(-c3ccccc3)n2)cc1`?
VLA-4 inh: 6.8; SUMO Mot1 rescue: -7.9; Bfl-1 A1 inh: 0.5; ALR H2O2 inh: 93.2*; Efflux pump mplx: -0.1; AHR activator: 3.4

How did COc1ccccc1NC(=O)COC(=O)C1C2CC3OC(=O)C1C3C2 (centres undefined) do in these assays?
VLA-4 inh: 4.6; SUMO Mot1 rescue: 597.1; Bfl-1 A1 inh: 0.4; ALR H2O2 inh: -2.2; Efflux pump mplx: 0.0; AHR activator: 0.6

What do the screens show for `O=C1CC(C(=O)Nc2ccc(F)cc2)S/C(=N\N=C\c2ccco2)N1` (centres undefined)?
VLA-4 inh: -0.8; SUMO Mot1 rescue: 2.0; Bfl-1 A1 inh: -0.2; ALR H2O2 inh: 95.9*; Efflux pump mplx: -0.1; AHR activator: 3.5

What do the screens show for `COc1ccc(-c2csc(Nc3ccc(S(=O)(=O)Nc4cc(C)on4)cc3)n2)cc1`?
VLA-4 inh: -2.3; SUMO Mot1 rescue: 6.9; Bfl-1 A1 inh: 0.5; ALR H2O2 inh: 98.1*; Efflux pump mplx: 0.0; AHR activator: 7.3

Results for COc1ccc(C(=O)NCCC(=O)NCc2cc(=O)n(C)c(=O)n2C)cc1 ?
VLA-4 inh: inactive; SUMO Mot1 rescue: 5.6; Bfl-1 A1 inh: -0.3; ALR H2O2 inh: -2.6; Efflux pump mplx: 0.0; AHR activator: -1.6

How did CC1CN2C(c3ccc(Cl)cc3)=CSC2=N1 (centres undefined) do in these assays?
VLA-4 inh: 1.9; SUMO Mot1 rescue: -15.9; Bfl-1 A1 inh: 2.2; ALR H2O2 inh: 99.3*; Efflux pump mplx: 0.3; AHR activator: 16.8

Results for O=C(O)c1cc(-c2ccc(Cl)s2)nc2ccccc12 ?
VLA-4 inh: 6.8; SUMO Mot1 rescue: -13.8; Bfl-1 A1 inh: -0.6; ALR H2O2 inh: 92.8*; Efflux pump mplx: 0.1; AHR activator: 2.8

Results for Cc1cc(=O)[nH]c(SCC(=O)Nc2nc3c(s2)CCCC3)n1 ?
VLA-4 inh: 4.7; SUMO Mot1 rescue: 48.5; Bfl-1 A1 inh: 0.5; ALR H2O2 inh: 98.9*; Efflux pump mplx: 0.1; AHR activator: 1.4

What do the screens show for `O=C(Nc1nccs1)c1nc[nH]c1C(=O)NCc1ccccc1`?
VLA-4 inh: 15.2; SUMO Mot1 rescue: 5.7; Bfl-1 A1 inh: 0.2; ALR H2O2 inh: -16.1; Efflux pump mplx: -0.1; AHR activator: 11.5

What do the screens show for `Cc1ccc(Cl)c(OC(=O)C2CSC3(C)CCC(=O)N23)c1` (centres undefined)?
VLA-4 inh: 4.7; Bfl-1 A1 inh: 0.1; Efflux pump mplx: 0.0; AHR activator: -2.5

Results for Cc1cccc(NC(=O)c2cc(-c3ccc(C)s3)nc3ccccc23)n1 ?
VLA-4 inh: 3.5; SUMO Mot1 rescue: -25.7; Bfl-1 A1 inh: -0.7; ALR H2O2 inh: -3.4; Efflux pump mplx: -0.3; AHR activator: 56.2*

Results for CCOCC(=O)Nc1nc2ccc(OCC)cc2s1 ?
VLA-4 inh: 9.2; SUMO Mot1 rescue: -20.9; Bfl-1 A1 inh: -7.0; ALR H2O2 inh: 47.4; Efflux pump mplx: -0.1; AHR activator: 1.4

How did COc1ccccc1CNC(=O)Nc1cccs1 do in these assays?
VLA-4 inh: -15.2; SUMO Mot1 rescue: -11.6; Bfl-1 A1 inh: inconclusive; ALR H2O2 inh: 97.4*; Efflux pump mplx: -0.1; AHR activator: 11.5

Results for COc1cc2c(cc1OC)CN(C(=O)CN1C(=O)c3ccc([N+](=O)[O-])cc3C1=O)CC2 ?
VLA-4 inh: -4.7; SUMO Mot1 rescue: -2.9; Bfl-1 A1 inh: -0.3; ALR H2O2 inh: 21.1; Efflux pump mplx: -0.1; AHR activator: 2.3

What do the screens show for `O=c1c2c3c(sc2[nH]c(=S)n1Cc1ccco1)CCC3`?
VLA-4 inh: 16.2; SUMO Mot1 rescue: 19.2; Bfl-1 A1 inh: -0.4; ALR H2O2 inh: 93.5*; Efflux pump mplx: 0.0; AHR activator: 2.7

Results for COc1ccc2c(c1OC)C(=O)OC2Nc1nc(-c2ccc(-c3ccccc3)cc2)cs1 (centres undefined) ?
VLA-4 inh: -3.1; SUMO Mot1 rescue: 11.8; Bfl-1 A1 inh: -5.0; ALR H2O2 inh: 95.9*; Efflux pump mplx: 0.0; AHR activator: 2.2

Results for O=C(CN1CCN(S(=O)(=O)c2ccccc2F)CC1)NC1CCCC1 ?
VLA-4 inh: 0.3; SUMO Mot1 rescue: 94.7; Bfl-1 A1 inh: 0.1; ALR H2O2 inh: -16.4; Efflux pump mplx: -0.2; AHR activator: 0.3

What do the screens show for `COc1cccc(/C=N/n2c(C3CCCCC3)n[nH]c2=S)c1O`?
VLA-4 inh: 8.8; SUMO Mot1 rescue: -4.7; Bfl-1 A1 inh: -0.1; ALR H2O2 inh: 91.9*; Efflux pump mplx: 0.0

What do the screens show for `COC1(OC)N=C(N)C2(C#N)C(c3ccc(C)cc3)C12C#N` (centres undefined)?
VLA-4 inh: 10.9; SUMO Mot1 rescue: 4.2; Bfl-1 A1 inh: -0.6; ALR H2O2 inh: 6.0; Efflux pump mplx: 0.0; AHR activator: 6.7

How did O=C(COC(=O)c1cccc(OC(F)F)c1)Nc1ncccn1 do in these assays?
VLA-4 inh: -15.1; SUMO Mot1 rescue: -9.1; Bfl-1 A1 inh: -0.9; ALR H2O2 inh: -15.7; Efflux pump mplx: 0.0; AHR activator: 1.3

Assay outcomes (PubChem BioAssay)
